These results are taken from PubChem BioAssay (EPA / NIEHS).

Where a structure was tested more than once in an assay, its records may differ in their call. Activity calls are given as the source filed them. How the source made its calls: active means hit-call score of the fitted dose curve at least 0.9, where 1 is the maximum; inactive means score below 0.9.

As a reminder, the AC50 is the concentration giving half of the maximal activity seen.

The assay is described as follows: ATG_FoxO_CIS: Attagene CIS-FACTORIAL HepG2 Assay for human Forkhead box O (FoxO) (AID 2282943). The following applies: HepG2 Attagene cis-reporter, FoxO element, mRNA; actives raise or lower the signal. As for the experimental part:
ATG_CIS is a cell-based, multiplexed-readout assay that uses HepG2, a human liver cell line, with measurements taken at 24 hours after chemical dosing in a 24-well plate.ATG_FoxO_CIS is one of 52 assay component(s) measured or calculated from the ATG_CIS assay. It is designed to make measurements of mRNA induction, a form of inducible reporter, as detected with fluorescence intensity signals by Reverse transcription polymerase chain reaction (RT-PCR) and Capillary electrophoresis technology.Data from the assay component ATG_FoxO_CIS was analyzed into 1 assay endpoint. This assay endpoint, ATG_FoxO_CIS, was analyzed with bidirectional fitting relative to DMSO as the negative control and baseline of activity. Using a type of inducible reporter, measures of mRNA for gain or loss-of-signal activity can be used to understand the reporter gene at the transcription factor-level as they relate to the gene FOXO1 and FOXO3. Furthermore, this assay endpoint can be referred to as a primary readout, because this assay has produced multiple assay endpoints where this one serves a reporter gene function. To generalize the intended target to other relatable targets, this assay endpoint is annotated to the dna binding intended target family, where the subfamily is forkhead box protein.
Human liver HepG2 cells are transiently transfected with multiple reporter transcription units (MRTUs) in 6-well plates using FuGene 6 reagent (Roche; 3 ml FuGene/1 mg DNA). The MRTU constructs are regulated by a cis-regulating element (promoter). […] A major difference between the CIS and TRANS system is that in CIS activities of endogenous TFs are measured, whereas the TRANS assay evaluates changes in activities of exogenous, chimeric NR-Gal4 proteins. […] At the end of 24 hour incubation, total RNA was isolated using TriZol reagent (Invitrogen). The isolated RNA is then reverse-transcribed using oligo(dT) primer and Mo-MLV reverse transcriptase (Invitrogen) with DNAse I (Ambion) treatment for 30 min. The one-tenth of the produced cDNA was amplified by PCR using Taq DNA polymerase (Invitrogen) and two reporter sequence-specific primers. The PCR products were fluorescently labeled by primer extension with 6-arboxyfluorescein (6-FAM) 5'-labeled reporter sequence-specific primer (2 min at 95 C, 20 s at 68 C and 10 min at 72 C) and these products were digested with 5U of HpaI (New England Biolabs) for 2h at 37 C. The fragments were purified using Qiaquick PCR columns (Qiagen), analyzed on an ABI 3130xL genetic analyzer (Applied Biosystems) with peak positions identified by using a set of X-rhodamine (ROX)-labeled MapMarker1000 molecular weight standards (BioVentures). The raw capillary electrophoresis data was processed using Attagraph software (Attagene).
For `CC[C@@H]1C[C@H](N(Cc2cc(C(F)(F)F)cc(C(F)(F)F)c2)C(C)=O)c2cc(C(F)(F)F)ccc2N1C(=O)OC(C)C`, the compound was called inactive. Regarding `O=C(O)Cc1cc(I)c(Oc2ccc(O)c(I)c2)c(I)c1`, the compound was called inactive. Same read-out and setting: as for `Cc1ncc(CO)c(CO)c1O`, the entry is “inactive”; as for `O=C(OCCCCCCOC(=O)c1ccccc1)c1ccccc1`, “inactive”. Turning to `Cc1ccc(C(C)C)cc1`, the outcome was inactive. Same read-out and setting: as for `CCCCCCCCOC(=O)c1cc(O)c(O)c(O)c1`, the entry is “inactive”; as for `c1ccc2ccccc2c1`, “inactive”. Still for that read-out and setting: as for `CC(C)(O)c1ccc(CNC(=O)c2cccnc2Oc2ccc3nonc3c2)cc1`, the entry is “inactive”; as for `Clc1ccccc1C(c1ccccc1)(c1ccccc1)n1ccnc1`, “inactive”. In the case of `CC(O)CC(C)(C)O` (stereo not given), the AC50 is 0.0124 µM (active) and the compound was called inactive. In the case of `Cc1cc2c(cc1C(F)(F)F)N(C(=O)Nc1ccc(Oc3cccnc3C)nc1)CC2`, the call was inactive. As to `CN1C(=O)N(c2ccccc2Br)Cc2cnc(Nc3ccc4c(c3)OCC(CO)O4)nc21` (stereo not given), the compound was called inactive. Still for that read-out and setting: the result for `OCCO` reads “inactive”.

Regarding `C[C@]12CC[C@@H]3c4ccc(O)cc4CC[C@H]3[C@@H]1CCC2=O`, the result was inactive. The same measure, in the same setting: as for `Cc1c2ccccc2c(C)c2c1ccc1ccccc12`, the entry is “inactive”; as for `CN(C)c1ccc(C(=C2C=CC(=[N+](C)C)C=C2)c2ccc(N(C)C)cc2)cc1`, “inactive”. Still for that read-out and setting: as for `Cc1ccc2oc(CN(Cc3ccccc3)C(=O)Nc3c(F)cc(F)cc3F)c(-c3ccc(Cl)cc3)c2c1`, the entry is “inactive”. Still for that read-out and setting: as for `O=C(O)Cn1c(=O)n(Cc2ccc(Br)cc2F)c(=O)c2ccc(Cl)cc21`, the entry is “inactive”; as for `c1ccc2n[nH]nc2c1`, “inactive”; as for `Cc1cn([C@H]2C[C@H](N=[N+]=[N-])[C@@H](CO)O2)c(=O)[nH]c1=O`, “inactive”. In the case of `Cc1cc(F)ccc1-c1cc(N2CC[C@@H](O)[C@H]2CO)ncc1N(C)C(=O)C(C)(C)c1cc(C(F)(F)F)cc(C(F)(F)F)c1`, the result was inactive. On to `O=C=NCCCCCCN=C=O`, for which the outcome was inactive. On the same count and under the same terms, as for `Cc1cccc2ccccc12`, the entry is “inactive”. On the same count and under the same terms, the result for `Cc1occc1C(=O)Nc1ccc(C(=O)N2CCC(F)(F)/C(=C\C(=O)N3CCC(N4CCCCC4)CC3)c3ccccc32)cc1` reads “inactive”; that for `CCN(Cc1cccc(S(=O)(=O)O)c1)c1ccc(C(=C2C=CC(=[N+](CC)Cc3cccc(S(=O)(=O)O)c3)C=C2)c2ccccc2S(=O)(=O)[O-])cc1`, “inactive”.

On to `CC/C(=C(/CC)c1ccc(O)cc1)c1ccc(O)cc1`, for which the outcome was inactive. In the case of `CC(C)(c1cc(Br)c(O)c(Br)c1)c1cc(Br)c(O)c(Br)c1`, the half-maximal activity concentration (AC50) was 58 µM (active) and the compound was classed as inactive.

As to `CC[C@H](NC(=O)c1cc(F)ccc1NS(=O)(=O)c1cccc2cccnc12)c1ccccc1`, the compound was classed as inactive. On the same count and under the same terms, the result for `CCCCCCCCOc1ccc(C(=O)c2ccccc2)c(O)c1` reads “inactive”; that for `Oc1ccccc1`, “inactive”; that for `Clc1cc(Cl)c2c(c1)N=C1CCCCCN1C2`, “inactive”. On the same count and under the same terms, as for `CCCCCCCCCCCCO`, the entry is “inactive”.

With `O=C(O)c1ccccc1-n1cc(C(=O)O)c(=O)c2cc(Nc3c(F)cc(F)cc3Cl)c(Cl)cc21`, the outcome was inactive.

As for `CC1(C)NC(=O)N(c2ccc([N+](=O)[O-])c(C(F)(F)F)c2)C1=O`, the outcome was inactive.

As for `CCOC(=O)O[C@H](C)OC(=O)c1ccc2c(c1)cc(C(=O)NC1CCN(C(C)C)CC1)n2Cc1cc(-c2ccc(Cl)s2)on1`, the call was inactive. The same measure, in the same setting: as for `CCCCCc1ccc(N)cc1`, the entry is “inactive”; as for `O=C(O)c1ccccc1C(=O)OCc1ccccc1`, “inactive”. On the same count and under the same terms, the result for `CCO[Si](CCCNC(N)=O)(OCC)OCC` reads “inactive”.
